This is an account of results in PubChem BioAssay (Tox21).

Experiment [1] can be described thus: qHTS assay to identify small molecule antagonists of the glucocorticoid receptor (GR) signaling pathway - cell viability counter screen (AID 720693). Note: nearly all actives have a fitted effect of over 55% in size. For orientation: qHTS replaces the single test concentration by a dilution series.
A short description of experiment [2]: qHTS assay for identifying genotoxic compounds that show differential cytotoxicity against isogenic chicken DT40 cell lines with known DNA damage response pathways - wild type cell line (AID 743012). Note: nearly all actives have a fitted effect of over 60% in size. Note: potency is the fitted concentration of half-maximal effect. Summed up: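 First, wild type DT40 cells were plated at 300 per well and equilibrated about 0.5 h at 37 C/5% CO2. Next, compounds in DMSO were added and exposure lasted 40 h. Finally, CellTiter-Glo was added for 30 min at room temperature and luminescence recorded.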

The nature of experiment [3]: qHTS assay for identifying genotoxic compounds that show differential cytotoxicity against isogenic chicken DT40 cell lines with known DNA damage response pathways - Rev3 mutant cell line (AID 743014). Note: nearly all actives have a fitted effect of over 55% in size. Note: potency is the fitted concentration of half-maximal effect.
Experiment [4] in a line: qHTS assay for identifying genotoxic compounds that show differential cytotoxicity against isogenic chicken DT40 cell lines with known DNA damage response pathways - Rad54/Ku70 mutant cell line (AID 743015). Note: nearly all actives have a fitted effect of over 60% in size. Note: potency is the fitted concentration of half-maximal effect.
Experiment [5] can be described thus: qHTS assay to identify small molecule antagonists of the androgen receptor (AR) signaling pathway - cell viability counter screen (AID 743033; note: nearly all actives have a fitted effect of over 45% in size).
Experiment [6] can be described thus: qHTS assay to identify small molecule antagonists of the androgen receptor (AR) signaling pathway using the MDA cell line - cell viability counter screen (AID 743041; note: nearly all actives have a fitted effect of over 45% in size). Summed up: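 R1881-driven MDA-kb2 AR-luc cells, 3,000/well, were dosed with library compounds for 16 h; cell health came from CellTiter-Fluor fluorescence in the reporter wells.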
Experiment [7] deals with Androgen receptor (Homo sapiens) (UniProt P10275). The experiment is described as follows: qHTS assay to identify small molecule antagonists of the androgen receptor (AR) signaling pathway (AID 743035; active = well fitted inhibition curve with a large enough effect in the signal ratio in the repeat runs, not every such curve was filed as active; the % refers to the signal ratio). Summed up: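 Beta-lactamase FRET read (2 h RT incubation with LiveBLAzer B/G) following 16 h of compound plus R1881 treatment of AR-UAS-bla HEK293 cells, which had been pre-incubated 4 h at 37C.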
Androgen receptor (Homo sapiens), sequence (P10275 whole entry, looked up): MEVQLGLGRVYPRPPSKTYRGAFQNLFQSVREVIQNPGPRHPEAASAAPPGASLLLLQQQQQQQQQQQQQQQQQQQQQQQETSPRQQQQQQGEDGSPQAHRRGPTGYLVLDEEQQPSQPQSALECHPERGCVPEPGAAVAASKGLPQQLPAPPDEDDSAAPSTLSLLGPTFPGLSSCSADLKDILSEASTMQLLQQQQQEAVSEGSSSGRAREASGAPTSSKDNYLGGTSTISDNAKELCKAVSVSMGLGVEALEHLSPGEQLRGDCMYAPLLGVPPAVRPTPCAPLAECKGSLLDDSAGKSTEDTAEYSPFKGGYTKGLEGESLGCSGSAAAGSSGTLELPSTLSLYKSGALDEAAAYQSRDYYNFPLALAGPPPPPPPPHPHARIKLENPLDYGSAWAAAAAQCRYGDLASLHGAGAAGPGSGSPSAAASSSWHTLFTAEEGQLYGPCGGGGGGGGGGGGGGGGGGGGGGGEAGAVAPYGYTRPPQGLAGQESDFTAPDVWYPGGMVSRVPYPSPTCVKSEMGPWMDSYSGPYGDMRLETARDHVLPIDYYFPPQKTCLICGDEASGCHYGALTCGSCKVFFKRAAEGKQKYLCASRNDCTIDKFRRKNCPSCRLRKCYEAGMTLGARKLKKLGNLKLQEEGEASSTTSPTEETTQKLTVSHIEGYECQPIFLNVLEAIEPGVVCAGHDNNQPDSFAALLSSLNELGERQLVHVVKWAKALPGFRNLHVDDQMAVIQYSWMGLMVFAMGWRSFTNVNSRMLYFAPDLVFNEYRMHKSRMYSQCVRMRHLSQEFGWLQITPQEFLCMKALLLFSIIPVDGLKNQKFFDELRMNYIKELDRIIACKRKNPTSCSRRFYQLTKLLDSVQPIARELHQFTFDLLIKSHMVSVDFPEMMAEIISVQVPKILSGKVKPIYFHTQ

Experiment [8] has the same target. The experiment is described as follows: qHTS assay to identify small molecule agonists of the androgen receptor (AR) signaling pathway (AID 743036; active = well fitted activation curve with a large enough effect in the signal ratio in the repeat runs, with a control signal flat, not every such curve was filed as active; the % refers to the signal ratio). Summed up:
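Reporter line: GeneBLAzer AR-UAS-bla-GripTite (HEK293). Steps: plate cells, 4 h rest, add compounds, 16 h at 37C, add LiveBLAzer B/G substrate, 2 h at RT, read fluorescence.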

The target is the same in experiment [9]. The experiment is described as follows: qHTS assay to identify small molecule agonists of the androgen receptor (AR) signaling pathway using the MDA cell line (AID 743040; note: nearly all actives have a fitted effect of over 20% in size). The method, boiled down: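 After a 5 h incubation at 37C and 0% CO2, MDA-kb2 reporter cells were dosed with compounds in DMSO and kept 16 h under the same conditions. Luciferase activity was then read as luminescence with ONE-Glo.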

Experiment [10] has the same target. The experiment is described as follows: qHTS assay to identify small molecule antagonists of the androgen receptor (AR) signaling pathway using the MDA cell line (AID 743042; note: nearly all actives have a fitted effect of over 55% in size; note: potency is the fitted concentration of half-maximal effect). The method, boiled down:
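Antagonist mode: compounds plus R1881 agonist added to MDA-kb2 AR-luc cells, incubated 16 h at 37C. Luciferase reporter luminescence quantified, with multiplexed CellTiter-Fluor readout for cell viability.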

Each structure is given as a SMILES string. Several values for one entry are separate records, joined by “and”; a condition that tells them apart may be missing. Identical values can stand only once. Results filed as inconclusive are left out. More than one record can exist for a structure, and the calls need not agree. Activity calls are given as the source filed them. Unless noted, calls come from the whole dose curve; as a rule, active = well fitted curve in the direction sought with a large enough effect in the repeat runs; inconclusive = weak or mixed curves; inactive = no such curve, though single readings can be large; an effect the other way counts as inactive or inconclusive.

For `CCCN1CCCC[C@H]1C(=O)Nc1c(C)cccc1C`, the outcome in experiment [1] was inactive. Also, the Potency entry in experiment [2], in [3], in experiment [4], in experiment [5] and in [6] was “inactive” each time.
With `CCOC(=O)c1cccc(N)c1`, the molecule was called inactive in experiment [1]. For the same molecule, the Potency result in [2], in [3], in [4], in [5] and in experiment [6] was “inactive” in each case.
Regarding `O=C(CCCN1CCC(O)(c2cccc(C(F)(F)F)c2)CC1)c1ccc(F)cc1`, in experiment [1], the molecule was classed as inactive. Also, the Potency is 10.6 µM (active) in experiment [2], 11.9 µM (active) in experiment [3] and 11.9 µM (active) in experiment [4]. Also, the Potency result in experiment [5] is “inactive”.
Take `N[C@@H](C(=O)N[C@@H]1C(=O)N2C(C(=O)O)=C(Cl)CS[C@H]12)c1ccccc1`: the outcome in [1] was inactive. Besides, the Potency entry in experiment [2], in experiment [3], in experiment [4], in experiment [5] and in experiment [6] was “inactive” throughout.
As to `CN1C(=O)N(C)C(O)C1O` (stereo unspecified), the result in experiment [1] was inactive. The Potency entry in [2], in experiment [3], in experiment [4], in experiment [5] and in experiment [6] was “inactive” in each case.
For the molecule `C=C(C)C(=O)OCCCCCCCC(C)C`, the outcome in experiment [1], in [7] and in experiment [8] was inactive. Further, the Potency result in experiment [2], in experiment [3], in experiment [4], in experiment [5], in experiment [9] and in experiment [6] was “inactive” each time. Also, the Potency entry in [10] was “inactive”.
For `OC[C@]1(O)OC[C@@H](O)[C@H](O)[C@@H]1O`, in experiment [1], the molecule was classed as inactive. The Potency entry in [2], in experiment [3], in [4], in [5] and in experiment [6] was “inactive” throughout.
As for `Cc1ccc(C#N)cc1`, in experiment [1], the molecule was called inactive. Also, the Potency entry in [2], in experiment [3], in experiment [4], in experiment [5] and in experiment [6] was “inactive” throughout.
Regarding `CC(C)(c1ccc(O)cc1)c1ccc(O)cc1`, the call in [1] and in experiment [8] was inactive. Besides, the Potency was 27.3 µM (active) in experiment [2]; 67.8 µM (active) and 50.4 µM (active) in [3]; 49.2 µM (active) in [4]; 59.2 µM (active) in experiment [10]. In addition, the Potency entry in [5], in [9] and in experiment [6] was “inactive” in each case.
With `CCN1CCC[C@H]1CNC(=O)c1cc(S(N)(=O)=O)ccc1OC`, the result in [1], in [7] and in experiment [8] was inactive. Also, the Potency entry in experiment [2], in experiment [3], in experiment [4], in experiment [5], in experiment [9] and in experiment [6] was “inactive” throughout. The Potency result in experiment [10] was “inactive”.
As for `CC(C)CNCC(C)C`, in [1], the molecule was classed as inactive. In addition, the Potency result in experiment [2], in experiment [3], in experiment [4], in experiment [5] and in experiment [6] was “inactive” in each case.
`CCCCOCCOCCOCc1cc2c(cc1CCC)OCO2`: the molecule was called inactive in [1], in experiment [7] and in experiment [8]. In addition, the Potency in experiment [2] is 24.6 µM (active); in [4] it was 34.7 µM (active). Moreover, the Potency result in experiment [3], in experiment [5], in [9], in experiment [6] and in [10] was “inactive” each time.
On to `COc1ccc2c(c1)c(CC(=O)OCC(=O)O)c(C)n2C(=O)c1ccc(Cl)cc1`, for which the call in [1] and in experiment [7] was inactive. In addition, the Potency result in experiment [2], in experiment [3], in experiment [4], in experiment [5], in experiment [9] and in experiment [6] was “inactive” each time. In addition, in experiment [10], the Potency entry is “inactive”.
Turning to `CN1CCCC1`, the result in experiment [1] was inactive. For the same molecule, the Potency entry in experiment [2], in [3], in experiment [4], in experiment [5] and in [6] was “inactive” each time.
`O=[N+]([O-])c1ccc(F)cc1F`: the molecule was called inactive in experiment [1]. Besides, the Potency entry in [2], in [3], in experiment [4], in [5] and in experiment [6] was “inactive” throughout.
Regarding `Nc1ccc(S(=O)(=O)Nc2ccnn2-c2ccccc2)cc1`, the outcome in experiment [1] was inactive. Further, the Potency entry in experiment [2], in experiment [3], in experiment [4], in experiment [5] and in experiment [6] was “inactive” each time.
Turning to `O=Cc1cccc([N+](=O)[O-])c1`, in experiment [1], the molecule was called inactive. For the same molecule, the Potency entry in [2], in experiment [3], in [4], in [5] and in experiment [6] was “inactive” each time.
Take `COC(=O)c1c(Cl)c(Cl)c(C(=O)OC)c(Cl)c1Cl`: in experiment [1], the molecule was classed as inactive. In addition, in experiment [2], the Potency result was “inactive and 48.6 µM (active)”. The Potency entry in experiment [3], in [4], in [5] and in experiment [6] was “inactive” in each case.
Regarding `c1cnc(N2CCN(Cc3ccc4c(c3)OCO4)CC2)nc1`, the molecule was classed as inactive in [1]. In addition, the Potency entry in experiment [2], in experiment [3], in [4], in [5] and in experiment [6] was “inactive” each time.
`Cc1c(O)cccc1O`: the call in experiment [1] was inactive. Further, the Potency result in [2], in experiment [3], in experiment [4], in experiment [5] and in experiment [6] was “inactive” in each case.
In the case of `NCCCNCCSP(=O)(O)O`, the call in experiment [1] was inactive. Besides, the Potency result in [2], in experiment [3], in experiment [4], in [5] and in [6] was “inactive” in each case.
Turning to `CC(C)=CCCC(C)CC(=O)O` (stereo unspecified), the molecule was called inactive in [1]. In addition, the Potency result in [2], in [3], in experiment [4], in experiment [5] and in [6] was “inactive” throughout.
With `CC[N+](C)(C)c1cccc(O)c1`, the result in experiment [1] was inactive. Besides, the Potency entry in experiment [2], in experiment [3], in experiment [4], in experiment [5] and in [6] was “inactive” each time.
As for `CC(C)(O)C#CC(C)(C)O`, the outcome in experiment [1] was inactive. Besides, the Potency entry in experiment [2], in experiment [3], in experiment [4], in experiment [5] and in experiment [6] was “inactive” in each case.
Regarding `CCOC(=O)CC(C)=O`, the call in [1] was inactive. Besides, the Potency result in experiment [2], in experiment [3], in experiment [4], in [5] and in [6] was “inactive” in each case.
In the case of `CC(C[N+](C)(C)C)OC(N)=O` (stereo unspecified), the molecule was classed as inactive in experiment [1]. In addition, the Potency result in [2], in experiment [3], in experiment [4], in [5] and in [6] was “inactive” in each case.
Regarding `O=C1CCCCCCCCCCCN1`, the call in experiment [1] was inactive. Also, the Potency result in experiment [2], in experiment [3], in [4], in experiment [5] and in experiment [6] was “inactive” in each case.
Take `C[C@H]1C[C@@H](O)CC(C)(C)C1`: the molecule was called inactive in experiment [1]. The Potency result in [2], in experiment [3], in experiment [4], in experiment [5] and in [6] was “inactive” each time.
Regarding `COC(=O)CCSCCC(=O)OC`, the molecule was called inactive in [1]. For the same molecule, the Potency result in [2], in experiment [3], in experiment [4], in experiment [5] and in [6] was “inactive” each time.
